“And” between values parts separate entries of the source, which are not always exact repeats. Identical values can stand only once. Hit rate of the full screen: of about 16,000 compounds, about 260 (1.6%) were called active. Inconclusive results (about 14%) are left out. Calls come from the whole dose curve; as a rule, active = well fitted inhibition curve with a large enough effect; inconclusive = small, poorly fitted or top-dose-only effect; inactive = no such curve, though single readings can be large or run the other way. Shown is part of a subset that was picked to be rich in actives. Some compounds were tested as several samples or in several runs, with calls that do not always agree. *1 amine or outer side, *2 acyl side, *3 side chain or, on linkers, in order; H or OH if unused. Where a SMILES comes first, the peptide text is derived from it. Bridges are numbered along the chain shown (N, C = ends). [ ]: non-standard residue; d: D form. The star is where a group is joined. X12 = NC1=N[C@@H]([C@H](N[*:1])C(=O)[*:2])C[C@H](O)N1; ΔAla(Z-3-ureido) = NC(=O)N/C=C(\N)C(=O)O; β3hOrn = NCCC[C@H](N)CC(=O)*; Dap = NC[C@H](N)C(=O)O
Potency is the fitted concentration of half-maximal effect.

Sequence of Rap guanine nucleotide exchange factor 4 (Homo sapiens) (Q8WZA2 whole entry, looked up): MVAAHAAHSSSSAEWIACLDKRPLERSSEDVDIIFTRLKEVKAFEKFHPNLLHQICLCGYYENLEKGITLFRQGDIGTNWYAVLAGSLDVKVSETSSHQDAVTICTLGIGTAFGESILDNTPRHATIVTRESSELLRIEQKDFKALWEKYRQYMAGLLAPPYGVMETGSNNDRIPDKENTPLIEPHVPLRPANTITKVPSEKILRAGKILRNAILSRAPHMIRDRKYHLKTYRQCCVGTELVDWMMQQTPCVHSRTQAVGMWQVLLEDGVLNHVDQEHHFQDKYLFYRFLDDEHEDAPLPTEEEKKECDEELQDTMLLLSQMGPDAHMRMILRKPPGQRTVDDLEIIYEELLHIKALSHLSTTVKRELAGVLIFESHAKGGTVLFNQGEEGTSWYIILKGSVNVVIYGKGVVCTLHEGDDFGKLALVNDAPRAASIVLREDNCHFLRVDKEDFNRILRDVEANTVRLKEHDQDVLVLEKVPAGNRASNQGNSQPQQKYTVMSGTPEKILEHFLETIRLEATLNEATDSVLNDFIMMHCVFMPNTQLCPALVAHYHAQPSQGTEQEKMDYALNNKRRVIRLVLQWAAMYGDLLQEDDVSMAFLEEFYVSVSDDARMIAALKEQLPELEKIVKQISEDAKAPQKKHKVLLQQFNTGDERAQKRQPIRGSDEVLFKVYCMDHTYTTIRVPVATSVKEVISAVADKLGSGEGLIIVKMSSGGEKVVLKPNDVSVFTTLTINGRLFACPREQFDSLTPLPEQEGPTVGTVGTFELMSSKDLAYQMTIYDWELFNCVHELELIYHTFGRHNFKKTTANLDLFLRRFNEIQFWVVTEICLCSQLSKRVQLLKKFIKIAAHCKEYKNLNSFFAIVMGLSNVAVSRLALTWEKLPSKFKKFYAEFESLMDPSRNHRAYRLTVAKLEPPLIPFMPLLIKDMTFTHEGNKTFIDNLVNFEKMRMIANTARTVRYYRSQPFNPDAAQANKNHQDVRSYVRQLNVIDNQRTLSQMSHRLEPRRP

The assay addresses Rap guanine nucleotide exchange factor 4 (Homo sapiens) (UniProt Q8WZA2). Briefly: Validation qHTS for antagonist of cAMP-regulated guanine nucleotide exchange factor 4 (EPAC2). Note: nearly all actives have a fitted effect of over 40% in size. The settings on record: EPAC2 Rap1B BODIPY-GDP exchange, fluorescence; series mostly up to 112 µM; activity, negative = inhibition: at the top concentration. From the text:
Principle Investigator: Xiaodong Cheng Ph.D. The University of Texas Medical Branch, […], TX MLPCN Grant: NS066510 In multi-cellular eukaryotic organisms, the effects of cAMP are transduced by two ubiquitously-expressed intracellular cAMP receptors, the classic protein kinase A/cAMP-dependent protein kinase (PKA/cAPK) and the more recently discovered exchange protein directly activated by cAMP/cAMP-regulated guanine nucleotide exchange factor (EPAC/cAMP-GEF). Both PKA and EPAC are ubiquitously expressed in all tissues, and an increase in intracellular cAMP levels will lead to the activation of both PKA and EPAC. Therefore, careful dissections of the individual role and relative contribution of EPAC and PKA within the overall cAMP signaling in various model systems are critical for further elucidating the mechanism of cAMP signaling. To date no EPAC-specific antagonists and agonist, as well as isoform-specific agonists have been reported, and developing EPAC-specific pharmacological probes to determine the physiological functions that EPAC play in the overall cAMP-mediated signaling remains a major challenge within the research field. Furthermore, identified regulators of EPAC may lead to new mechanism-based therapeutic strategies specifically targeting the EPAC / cAMP-signaling components as EPAC has been implicated to play important roles in major human pathological conditions such as diabetes, heart disease, and cancer. This qHTS will be used to screen the Molecular Libraries Small Molecule Repository (MLSMR) as a concentration-titration series using the NCGC unique quantitative screening (qHTS) platform to find activators for EPAC1. In addition, this assay will also be used as a counterscreen for the EPAC2 qHTS. This fluorescent based assay is developed and validated for EPAC1 that measures exchange using EPAC effector Rap1 complex with BODIPY-GDP, a GDP analog with a tethered fluorophores. Activators are identified by monitoring the change in fluorescence signal as the exchanged free BODIPY-GDP has a reduced fluorescence compared to Rap1-bound BODIPY-GDP. Increase in signal (activation) is the desired outcome for the EPAC1 agonist while no activity in this assay is desired for the EPAC2 agonist counterscreen. Reference: [1] de Rooij, J., Zwartkruis, F. J., Verheijen, M. H., Cool, R. H., Nijman, S. M., Wittinghofer, A., and Bos, J.L. (1998) Nature 396, 474-477.
Briefly, three uL of reagents (100 nM EPAC2, 250 nM RAP1B-BODIPY-GDP, 50 uM GDP) were dispensed into a 1536-well Greiner black solid-bottom medium binding assay plate. Controls and test compounds (23 nL) were transferred to the plate via a Kalypsys pin tool equipped with a 1536-pin array. The plates were centrifuged at 1,000 rpm for 15 seconds followed by 5 minute incubation at room temperature. The assay plates were read at 5 minute intervals for 30 minutes in the ViewLux plate reader using 480nm excitation and 540nm emission filters. The results were normalized to the agonist positive control of 6.5 mM cAMP.
For the compound `CS(=O)(=O)NC(=O)CCC/C=C\C[C@H]1C(=O)C[C@@H](O)[C@@H]1/C=C/[C@H](O)COc1ccccc1`, the “activity, negative = inhibition” value is 25.7% (inactive).
Take `COc1ccc2[nH]cc(CCNc3ncnc4ccc(-c5ccccc5CN(C)C)cc34)c2c1`: the “activity, negative = inhibition” value was -13.1% (inactive).
As for `CN(C)CCc1c[nH]c2ccc(Cn3cncn3)cc12`, the “activity, negative = inhibition” value was -7.05% (inactive).
On to `Cc1ccc(-c2nn(CC(C)(C)C)c3ncnc(N)c23)cc1`, for which the “activity, negative = inhibition” value is -16.1% (inactive).
Turning to `COCCN1CCN(C(=O)c2sc3ncnc(NCC4CCCO4)c3c2C)CC1` (centres undefined), the “activity, negative = inhibition” value was -8.65% (inactive).
As for `O=C(C(=O)N1CCOc2ccc(CN3CCN(Cc4ccccn4)CC3)cc2C1)c1ccccc1`, the “activity, negative = inhibition” value is -2.87% (inactive).
With `O=C(c1csnn1)N1CCC[C@@]2(CCN(Cc3nccs3)C2)C1`, the “activity, negative = inhibition” value was -18.4% (inactive).
As to `O=C(OCc1ccccc1)c1ccc(O)cc1`, the “activity, negative = inhibition” value is -30.8% (inactive).
Consider `O=C(Nc1cccc(F)c1)N1CC2(CCN(C(=O)c3csnn3)CC2)C1`, for which the “activity, negative = inhibition” value is -28.5% (inactive).
For the compound `CN[C@@H]1[C@H](O[C@H]2[C@H](O[C@H]3[C@H](O)[C@@H](O)[C@H](N=C(N)N)[C@@H](O)[C@@H]3N=C(N)N)O[C@@H](C)[C@]2(O)CO)O[C@@H](CO)[C@H](O)[C@H]1O`, the “activity, negative = inhibition” value is -7.91% (inactive).
Turning to `Cn1nccc1C(=O)NCC1CCC2(CCN(Cc3c(O)ccc4ccccc34)CC2)O1` (centres undefined), the “activity, negative = inhibition” value was -14% (inactive).
For `O=c1c(-c2ccc(F)cc2)nc2cncnc2n1-c1ccccc1`, the “activity, negative = inhibition” value is 9.92% (inactive).
On to `CCS(=O)(=O)N(C)[C@@H]1c2cc(C#N)ccc2OC(C)(C)[C@H]1O`, for which the “activity, negative = inhibition” value was -18.9% (inactive).
The same measure, in the same setting: under `O=c1c(-c2ccc(F)cc2)nc2cnc(N3CCNCC3)nc2n1Cc1cccs1` stands -29.2% (inactive).
Turning to `O=C(c1cn(CC2CCCN(Cc3cc4ccccc4s3)C2)nn1)N1CCCC1` (centres undefined), the “activity, negative = inhibition” value was -18.8% (inactive).
As to `O=C(Nc1cccc(F)c1)N1CCC2(CC1)CCN(S(=O)(=O)c1ccccc1)CC2`, the “activity, negative = inhibition” value was -22% (inactive).
With `NC1CCN(O)C1=O` (centres undefined), the “activity, negative = inhibition” value was 9.16% (inactive).
On the same count and under the same terms, the figure for `C=C(C)C1CC=C(CO)CC1` (centres undefined) is -12.9% (inactive); for `CCCCC/C=C\C/C=C\CCCCCCCCCC(=O)O` it is -26.6% [at 11.4 µM] (inactive).
For `CC[N+](C)(CC)CCC[n+]1c(-c2ccccc2)c2cc(N)ccc2c2ccc(N)cc21`, the Potency is 50.1 µM (active).
Regarding `O=C1CCN(Cc2ccc([N+](=O)[O-])cc2)CCN1[C@H](CO)Cc1ccccc1`, the “activity, negative = inhibition” value was -7.03% (inactive).
Same read-out and setting: under `Cn1c(=O)c(-c2ccccc2)nc2cnc(N3CCNCC3)nc21` stands -20.6% (inactive).
For the compound `C=CC1(C)CC(=O)C2(O)C(C)(O1)C(OC(C)=O)C(O)C1C(C)(C)CCC(O)C12C` (centres undefined), the “activity, negative = inhibition” value is -12.8% (inactive).
As for `Nc1nc2c(nc(Cl)n2C2OC(CO)C(O)C2O)c(=O)[nH]1` (centres undefined), the “activity, negative = inhibition” value was -5.51% (inactive).
Same read-out and setting: under `COC(=O)CC1C(C)(C)C(OC(C)=O)C2CC3=C4CC(=O)OC(c5ccoc5)[C@]4(C)CCC3[C@@]1(C)C2=O` (some centres undefined) stands -17% (inactive).
`Cc1cccc(-c2cc(=O)c3cc(C)ccc3o2)c1`: the “activity, negative = inhibition” value was -23.6% (inactive).
In the case of `O=C(O)C[C@@H]1NC(=O)[C@H](Cc2ccccc2)NC1=O`, the “activity, negative = inhibition” value is -8.54% (inactive).
`Nc1ccccc1N`: the Potency entry is “inactive”.
For `COc1ccc(-n2c(CNC(=O)c3cc(C(F)(F)F)ccc3Cl)nnc2SC)cc1`, the “activity, negative = inhibition” value was -9.57% (inactive).
Turning to `CC(C)=CC1C(C(=O)O)C1(C)C` (centres undefined), the “activity, negative = inhibition” value was -11.1% (inactive).
Consider `CCC(C)[C@H]1COCCS(=O)(=O)N1Cc1ccc(C)cc1` (some centres undefined), for which the Potency is 79.4 µM (active).
Turning to `CC1(C)OC2CC3C4CCC5=CC(=O)CCC5(C)C4(F)C(O)CC3(C)[C@]2(C(=O)CCl)O1` (some centres undefined), the “activity, negative = inhibition” value is -11.2% (inactive).
On the same count and under the same terms, the figure for `Cc1oc(-c2cccc(NC(=O)c3ccccc3)c2)nc1CNC(=O)c1cnc2ccccn2c1=O` is -3.94% (inactive).
The same measure, in the same setting: under `COc1ccc(NC(=O)N2CC3(CCN(C(C)=O)CC3)C2)cc1` stands -19.7% (inactive); under `CC(=O)N1CCC2(CCCN(Cc3ccc(C#N)cc3)C2)CC1`, -15.4% (inactive); under `Cn1cccc1C(=O)N1CCC[C@@]2(CCN(Cc3nccs3)C2)C1`, -15.6% (inactive).
Turning to `COCCn1c(=O)c(-c2cc(F)cc(F)c2)nc2cnc(N3CCNCC3)nc21`, the “activity, negative = inhibition” value was -20.9% (inactive).
For the compound `CCCCCCc1ccc(O)cc1O`, the Potency was 39.8 µM (active).
Turning to `COc1ccccc1N1CCN(C[C@@H]2CN3C(=O)N(C)c4ccccc4C3=N2)CC1`, the “activity, negative = inhibition” value was -26.1% (inactive).
In the case of `CC1O[C@@H](Oc2c(-c3ccc(O)c(O)c3)oc3cc(O)cc(O)c3c2=O)C(O)C(O)C1O` (some centres undefined), the “activity, negative = inhibition” value is -13% (inactive).
In the case of `Cc1cc(-c2ccnc(-n3ncc(C(=O)NCCc4ccncc4)c3C)n2)c(C)s1`, the “activity, negative = inhibition” value was -15.8% (inactive).
With `Cc1nc2cnc(N3CCN(C)CC3)nc2n(C[C@H]2CCCO2)c1=O`, the “activity, negative = inhibition” value was -7.61% (inactive).
The same measure, in the same setting: the figure for `Nc1nc2c(ncn2[C@@H]2O[C@H](COP(=O)(O)OP(=O)(O)OP(=O)(O)O)[C@@H](O)C2O)c(=O)[nH]1` (some centres undefined) is 13.3% (inactive); for `Cc1cnc(CNc2cc(-c3c(C)noc3C)ncn2)cn1` it is -8.53% (inactive); for `O=C(c1cccc(F)c1)N1CCC2(CC1)CCN(c1ccccc1)CC2` it is -18.3% (inactive).
`C=C1O[C@@](CO)(n2cnc3c(N)ncnc32)[C@H](O)[C@@H]1O`: the “activity, negative = inhibition” value was -13% [at 151 µM] (inactive).
As for `CO/N=C(\C(=O)N[C@@H]1C(=O)N2C(C(=O)O)=CCS[C@H]12)c1csc(N)n1`, the “activity, negative = inhibition” value was -6.32% (inactive).
In the case of `COCCn1c(=O)c(CCc2ccccc2)nc2cncnc21`, the “activity, negative = inhibition” value was -6.11% (inactive).
With `Cc1noc(C)c1-c1cc(NCc2cccnc2)ncn1`, the “activity, negative = inhibition” value was -28.3% (inactive).
On to `CCC1(C2CCN(C(=O)c3cccc(F)c3F)CC2)NC(=O)N(CCc2scnc2C)C1=O` (centres undefined), for which the “activity, negative = inhibition” value was 16.6% (inactive).
On the same count and under the same terms, under `Cc1ccc(-c2ccnc(-n3ncc(C(=O)N(C)Cc4cccc5ncccc45)c3C3CC3)n2)o1` stands 5.35% (inactive); under `c1ccc2c(Nc3ccncc3)nc(-c3ccoc3)nc2c1`, -19% (inactive); under `CN1CCN(c2ncc3nc(-c4ccc(Cl)cc4)c(=O)n(-c4ccccc4)c3n2)CC1`, -24.2% (inactive).
Turning to `C/C=C/C=N/NC(=O)c1ccncc1`, the “activity, negative = inhibition” value was -17.4% (inactive).
As for `CC(C)c1ccc2c(c1)c(SC(C)(C)C)c(CC(C)(C)C(=O)O)n2Cc1ccc(Cl)cc1`, the Potency result was “inactive and 50.1 µM (active)”.
As for `Cc1cnc(-n2ncc(C(=O)N3CCN(C(C)C)CC3)c2-c2ccco2)nc1-c1ccc(F)cc1`, the “activity, negative = inhibition” value was 3.02% (inactive).
Consider `O=c1c(CCc2ccccc2)nc2cnc(N3CCNCC3)nc2n1Cc1cccs1`, for which the “activity, negative = inhibition” value is -10.5% (inactive).
Consider `CCCC1C(=O)N2C(N(C)C)=Nc3ccc(C)cc3N2C1=O` (centres undefined), for which the “activity, negative = inhibition” value is -16.8% [at 56.6 µM] (inactive).
On to `COc1ccc(C(=O)N2CCC[C@@]3(CCN(C(=O)NC(C)C)C3)C2)cc1`, for which the “activity, negative = inhibition” value is -25.3% (inactive).
Consider `COc1cc(=O)n2c(c1C(=O)NC(C)c1ccco1)CCN(Cc1cc(C)cc(C)c1)CC2` (centres undefined), for which the “activity, negative = inhibition” value is 8.46% (inactive).
The same measure, in the same setting: under `O=C1C(c2ccccn2)=[N+]([O-])c2ccccc21` stands -5.15% (inactive).
Take `CC(C)NC(=O)N1CCC2(CC1)CCN(C(=O)c1cccn1C)CC2`: the “activity, negative = inhibition” value is -21.4% (inactive).
Regarding `CCn1ccnc1C[C@@H]1COc2ccccc2O1`, the Potency was 20 µM (active).
For the compound `NCCC[C@H](N)CC(=O)N[C@H]1CNC(=O)[C@H]([C@H]2C[C@H](O)NC(N)=N2)NC(=O)/C(=C/NC(N)=O)NC(=O)[C@H](CO)NC(=O)[C@H](CO)NC1=O` (β3hOrn-[Dap]SS[ΔAla(Z-3-ureido)][X12]; lactam 1-C), the “activity, negative = inhibition” value is -5.63% (inactive).

For the origin of these results see PubChem BioAssay AID1645886 (National Center for Advancing Translational Sciences (NCATS), 2021).
